Source: PubChem BioAssay
Calls of active or inactive are those of the source.

Legend:
Albumin (Bos taurus) = Albumin (Bos taurus) (UniProt P02769); experiment: compounds binding labelled BSA control protein – biochemical, small-molecule microarray, Alexa647 label, 635/667 nm fluorescence, artefact control for SMM control protein annotation, profiling panel (AID 1118); details: BSA-A647 binding, fluorescence 635 nm, higher = more signal;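 further: score merges 667 nm emission intensity and signal-to-noise per printed compound spot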
[1] = probe aXIP binding to arrayed compounds – biochemical, NeuroSMM set, 635/667 nm fluorescence, primary screen (AID 1119); details: small-molecule microarray, higher = more signal, called active from +8 up or from −8 down;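 further: probe is the protein aXip251-270 applied at 1 µg/mL to compound-printed slides; binding of probe to printed compounds measured as 667 nm fluorescence plus signal to noise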
[2] = probe aNOTCH3 binding on compound microarray – biochemical, small-molecule microarray, 635/667 nm fluorescence, primary screen (AID 1120); details: higher = more signal;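 further: probe is a biotin-tagged antibody raised against NOTCH3 rather than NOTCH3 protein; score merges spot fluorescence near 667 nm with spot signal to noise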
[3] = probe aNOTCH2 binding on compound microarray – biochemical, small-molecule microarray, 635/667 nm fluorescence, primary screen (AID 1121); details: higher = more signal;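 further: score merges feature fluorescence read at 667 nm with its signal to noise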
[4] = biological target: Carbonic anhydrase 2 (Homo sapiens) (UniProt P00918); experiment: compounds binding carbonic anhydrase 2 – biochemical, small-molecule microarray, Alexa647-labelled CAII, profiling panel (AID 1122); details: CAII-A647 binding fluorescence, higher = more signal
[5] = COS7 lysate on small-molecule microarray, probe aHis, 635 nm (AID 1123); details: COS7 cell lysate, fluorescence, higher = more signal;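 further: z-score combines 667nm fluorescence intensity with signal-to-noise per printed compound spot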
[6] = probe aLAP1 signal on lysate-treated microarray – cell lysate, small-molecule microarray, COS7 lysate, primary screen (AID 1124); details: probe aLAP1, fluorescence, higher = more signal;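 further: lysate comes from COS7 cells expressing LAP1 and is applied at 0.3 µg/mL; score merges spot fluorescence near 667 nm with signal-to-noise over triplicate slides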
Sam68 (KHDRBS1) = experiment: compounds binding KHDRBS1 protein – biochemical, small-molecule microarray, 635 nm fluorescence, primary screen (AID 1125); details: higher = more signal;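 further: score merges 667 nm channel intensity with signal to noise over triplicate slides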
[7] = system: Chordin-like protein 2 (CHRDL2); experiment: compounds binding chordin-like 2 – biochemical, small-molecule microarray, 635 nm fluorescence, primary screen (AID 1126); details: fluorescence 635 nm, higher = more signal;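 further: printed compound slides probed with Chrdl2 protein at 4 µg/mL for 1 h at 4 C; score merges 667 nm emission intensity with signal to noise over three replicate slides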
[8] = biological target: Concanavalin-A (Canavalia ensiformis) (UniProt P02866); experiment: compounds binding concanavalin A lectin – biochemical, small-molecule microarray, Alexa647 label, 635 nm, artefact control for SMM control protein annotation, primary screen (AID 1127); details: ConA-A647 binding fluorescence, higher = more signal;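 further: z combines 667 nm emission intensity with signal-to-noise across three replicate slides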
[9] = compounds binding Alexa647 anti-His antibody – biochemical, small-molecule microarray, 635 nm fluorescence, artefact control for SMM control protein annotation, primary screen (AID 1128); details: higher = more signal;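 further: score merges feature fluorescence with signal-to-noise for each printed compound spot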
[10] = system: Human papillomavirus type 1a E7 protein (residues 1-88); experiment: HPV1a E7 small-molecule binders, primary screen, biochemical, small-molecule microarray, residues 1-88, 635 nm (AID 1129); details: small-molecule microarray binding, fluorescence 635 nm; higher = more signal
[11] = biological target: Focal adhesion kinase 1 (Homo sapiens) (UniProt Q05397); experiment: PTK2 protein binding on printed compound slides – biochemical, small-molecule microarray, 635/667 nm fluorescence, BSA, DTT, primary screen (AID 1130); details: 635 nm fluorescence, higher = more signal;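 further: composite of spot emission at 667 nm and signal to noise over triplicate slides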
[12] = system: Fibrinogen (Alexa647-labelled); experiment: Alexa647-fibrinogen binding to printed small molecules – biochemical, small-molecule microarray, 635/667 nm fluorescence, artefact control for SMM control-protein annotation, profiling panel (AID 1131); details: fibrinogen-A647 binding fluorescence, higher = more signal;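 further: z-score merges 667 nm fluorescence with per-spot signal-to-noise over triplicate slides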
[13] = biological target: Follistatin (Homo sapiens) (UniProt P19883); experiment: FST protein binding to printed compounds – biochemical, small-molecule microarray, 635/667 nm fluorescence, primary screen (AID 1132); details: 635 nm fluorescence, higher = more signal
[14] = biological target: Fibroblast growth factor 2 (Homo sapiens) (UniProt P09038); experiment: basic fibroblast growth factor binding to printed compounds – biochemical, small-molecule microarray, 635/667 nm fluorescence, primary screen (AID 1133); details: FGF2, fluorescence 635/667, higher = more signal
[15] = JC-1 mitochondrial potential readout, lung cancer cells – cell-based, A549, JC-1 fluorescence, basal, 24 h, 100 nL, profiling panel (AID 1138); details: higher = more signal;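 further: A549 lung adenocarcinoma cells under basal conditions with no added stimulus; test concentration not given here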
Lefty1 = Lefty1 protein binding to printed compounds – biochemical, small-molecule microarray, 635/667 nm fluorescence, primary screen (AID 1139); details: fluorescence 635/667, higher = more signal
[16] = system: wheat germ agglutinin (Triticum aestivum), Alexa647-labelled; experiment: Alexa647-WGA lectin binding to printed small molecules – biochemical, small-molecule microarray, 635/667 nm fluorescence, artefact control for SMM control-protein annotation, profiling panel (AID 1140); details: WGA-A647 binding, 635 nm fluorescence, higher = more signal;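 further: score merges 667 nm feature emission with signal to noise over triplicate slides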
[17] = biological target: Luciferin 4-monooxygenase (Photinus pyralis) (UniProt P08659); experiment: inhibition of purified Photinus pyralis luciferase – biochemical, luminescence, purified enzyme, 2006 set, primary screen (AID 1141); details: purified firefly luciferase, SteadyGlo luminescence, 30 min; higher = more signal, called active from +8 up or from −8 down;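 further: cell-free assay with purified firefly luciferase at 100 ng per well in PBS; test concentration not given here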
Chain of Luciferin 4-monooxygenase (Photinus pyralis) (P08659 whole entry, looked up): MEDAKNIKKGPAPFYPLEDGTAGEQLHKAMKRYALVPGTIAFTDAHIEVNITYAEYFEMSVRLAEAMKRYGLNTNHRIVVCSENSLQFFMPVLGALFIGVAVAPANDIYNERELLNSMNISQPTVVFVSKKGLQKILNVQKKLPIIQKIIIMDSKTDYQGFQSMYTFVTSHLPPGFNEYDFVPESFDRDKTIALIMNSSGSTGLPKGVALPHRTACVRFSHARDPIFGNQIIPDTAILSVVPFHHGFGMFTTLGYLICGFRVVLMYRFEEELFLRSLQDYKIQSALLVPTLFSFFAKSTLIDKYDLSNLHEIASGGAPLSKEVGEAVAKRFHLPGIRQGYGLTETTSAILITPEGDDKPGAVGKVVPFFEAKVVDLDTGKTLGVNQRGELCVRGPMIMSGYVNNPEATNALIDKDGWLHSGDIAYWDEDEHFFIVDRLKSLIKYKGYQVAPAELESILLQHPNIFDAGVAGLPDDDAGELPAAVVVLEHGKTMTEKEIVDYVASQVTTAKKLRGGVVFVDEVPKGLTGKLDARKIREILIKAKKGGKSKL

Chain of Fibroblast growth factor 2 (Homo sapiens) (P09038 whole entry, looked up): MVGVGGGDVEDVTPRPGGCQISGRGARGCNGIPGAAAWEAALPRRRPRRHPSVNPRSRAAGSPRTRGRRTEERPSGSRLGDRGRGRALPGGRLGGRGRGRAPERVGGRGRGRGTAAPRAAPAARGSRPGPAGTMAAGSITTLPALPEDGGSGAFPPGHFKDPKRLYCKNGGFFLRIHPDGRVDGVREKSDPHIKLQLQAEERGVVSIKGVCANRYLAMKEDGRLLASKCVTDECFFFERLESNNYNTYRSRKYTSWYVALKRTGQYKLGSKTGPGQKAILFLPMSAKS
Chain of Albumin (Bos taurus) (P02769 whole entry, looked up): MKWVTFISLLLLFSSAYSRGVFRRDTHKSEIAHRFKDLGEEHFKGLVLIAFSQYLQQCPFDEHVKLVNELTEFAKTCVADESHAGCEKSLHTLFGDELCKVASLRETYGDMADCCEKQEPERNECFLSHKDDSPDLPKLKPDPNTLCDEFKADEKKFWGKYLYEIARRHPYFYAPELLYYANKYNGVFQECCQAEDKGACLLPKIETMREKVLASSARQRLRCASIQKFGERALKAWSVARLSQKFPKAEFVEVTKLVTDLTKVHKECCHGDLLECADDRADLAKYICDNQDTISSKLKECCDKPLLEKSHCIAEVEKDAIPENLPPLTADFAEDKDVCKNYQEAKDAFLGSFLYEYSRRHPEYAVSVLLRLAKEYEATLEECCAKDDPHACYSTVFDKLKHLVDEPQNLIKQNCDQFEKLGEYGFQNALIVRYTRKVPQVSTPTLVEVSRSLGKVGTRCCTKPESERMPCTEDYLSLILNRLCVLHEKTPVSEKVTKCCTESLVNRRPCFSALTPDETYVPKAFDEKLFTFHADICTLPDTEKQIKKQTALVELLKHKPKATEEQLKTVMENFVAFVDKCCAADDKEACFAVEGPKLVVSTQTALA
Chain of Follistatin (Homo sapiens) (P19883 whole entry, looked up): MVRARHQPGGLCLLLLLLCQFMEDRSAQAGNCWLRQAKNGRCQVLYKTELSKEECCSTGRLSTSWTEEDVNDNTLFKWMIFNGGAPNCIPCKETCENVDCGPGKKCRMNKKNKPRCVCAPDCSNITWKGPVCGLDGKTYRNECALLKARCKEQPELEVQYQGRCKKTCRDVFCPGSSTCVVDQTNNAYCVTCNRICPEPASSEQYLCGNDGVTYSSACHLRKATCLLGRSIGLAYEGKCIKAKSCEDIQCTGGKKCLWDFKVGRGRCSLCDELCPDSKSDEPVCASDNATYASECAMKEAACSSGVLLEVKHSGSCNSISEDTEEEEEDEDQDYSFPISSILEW
Chain of Concanavalin-A (Canavalia ensiformis) (P02866 whole entry, looked up): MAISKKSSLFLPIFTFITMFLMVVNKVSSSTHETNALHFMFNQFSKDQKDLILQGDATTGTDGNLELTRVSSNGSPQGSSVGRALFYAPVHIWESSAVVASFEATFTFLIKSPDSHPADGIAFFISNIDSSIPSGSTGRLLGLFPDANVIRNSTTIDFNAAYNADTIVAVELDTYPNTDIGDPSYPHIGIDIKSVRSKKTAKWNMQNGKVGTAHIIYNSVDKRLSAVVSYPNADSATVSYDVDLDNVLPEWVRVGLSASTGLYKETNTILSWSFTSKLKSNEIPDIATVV
Chain of Focal adhesion kinase 1 (Homo sapiens) (Q05397 whole entry, looked up): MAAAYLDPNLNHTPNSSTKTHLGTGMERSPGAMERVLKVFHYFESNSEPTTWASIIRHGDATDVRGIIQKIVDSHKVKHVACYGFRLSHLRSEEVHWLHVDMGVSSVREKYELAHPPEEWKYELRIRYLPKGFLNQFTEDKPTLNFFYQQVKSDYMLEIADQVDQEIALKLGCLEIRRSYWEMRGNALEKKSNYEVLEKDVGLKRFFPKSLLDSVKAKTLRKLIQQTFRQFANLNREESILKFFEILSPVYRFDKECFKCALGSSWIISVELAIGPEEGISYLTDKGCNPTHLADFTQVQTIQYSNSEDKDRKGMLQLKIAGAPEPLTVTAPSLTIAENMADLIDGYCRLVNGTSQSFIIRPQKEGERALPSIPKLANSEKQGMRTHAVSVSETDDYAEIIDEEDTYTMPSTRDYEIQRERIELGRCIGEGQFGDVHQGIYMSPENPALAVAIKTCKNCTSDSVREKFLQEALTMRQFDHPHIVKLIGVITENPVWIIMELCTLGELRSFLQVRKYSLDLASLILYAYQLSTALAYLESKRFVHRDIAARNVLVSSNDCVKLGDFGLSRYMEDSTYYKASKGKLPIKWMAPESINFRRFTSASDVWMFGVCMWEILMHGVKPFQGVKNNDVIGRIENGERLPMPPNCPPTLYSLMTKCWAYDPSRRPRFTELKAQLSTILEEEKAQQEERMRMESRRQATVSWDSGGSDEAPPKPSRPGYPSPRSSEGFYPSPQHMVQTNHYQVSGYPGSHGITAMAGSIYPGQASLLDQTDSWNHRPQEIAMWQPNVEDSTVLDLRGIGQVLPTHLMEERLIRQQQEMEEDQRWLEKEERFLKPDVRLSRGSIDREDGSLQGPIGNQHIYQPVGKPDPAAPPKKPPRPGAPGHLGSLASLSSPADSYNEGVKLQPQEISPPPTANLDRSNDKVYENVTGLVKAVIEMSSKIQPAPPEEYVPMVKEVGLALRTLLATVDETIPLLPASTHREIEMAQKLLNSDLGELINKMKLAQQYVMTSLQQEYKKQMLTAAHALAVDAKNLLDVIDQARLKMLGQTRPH

Row | SMILES | composite z-score (Albumin (Bos taurus)) | composite Z-score [1] | composite z-score [2] | composite z-score [3] | composite z-score [4] | composite z-score [5] | composite z-score [6] | composite z-score (Sam68 (KHDRBS1)) | composite z-score [7] | composite z-score [8] | composite z-score [9] | composite z-score [10] | composite z-score [11] | composite z-score [12] | composite z-score [13] | composite z-score [14] | z-score [15] | composite z-score (Lefty1) | composite z-score [16] | z-score [17]
1 | C[N+](C)(C)CCCCCCNC(=O)[C@H]1C[C@H]2C(=O)NCC(=O)N2[C@H]1c1ccc(O)cc1 | -0.0386 | 1.17 (inactive) | -0.114 | -0.149 | 0.422 | 1.21 | 0.255 | 1.12 | 0.856 | 0.758 | 2.46 | 0.996 | -0.0037 | 0.211 | 1.37 | 1.67 | -1 | 1.59 | 0.195 | 0.836 (inactive)
2 | C=CC[C@]1(C(=O)NCCN2CCOCC2)N=C(c2ccc(OCCCO)cc2)O[C@H]1c1ccccc1CN=[N+]=[N-] | -0.91 | 0.363 (inactive) | -0.273 | 0.0855 | 0.724 | 1.41 | 0.034 | 0.826 | 1.38 | -0.438 | 0.625 | 1.18 | -0.319 | 0.636 | 1.46 | 1.68 | 2.52 | 0.0118 | 1.03 | -1.37 (inactive)
3 | COC(=O)[C@@]1(Cc2ccc(OC)cc2)[C@H]2c3cc(C(=O)N4CCCC4)n(Cc4c(-c5ccccc5)noc4C)c3C[C@H]2CN1C(=O)c1ccccc1 | 0.634 | 0.216 (inactive) | 0.576 | 0.251 | 0.446 | 3.24 | 0.214 | 1.35 | -0.748 | 0.978 | 1.45 | 1.27 | 0.372 | 0.695 | 0.699 | -0.298 | -0.608 | 0.0669 | 0.539 | 2.05 (inactive)
4 | COC(=O)c1nc2oc1CC[C@@H](CO)NC(=O)N(C)Cc1cnnn1C[C@H](Cc1ccccc1)NC2=O | 0.771 | 0.15 (inactive) | -0.182 | -0.167 | 0.853 | 0.205 | 0.321 | -0.0671 | -0.873 | -0.343 | -0.0727 | -0.405 | -0.302 | 0.779 | -0.701 | -0.403 | 0.9 | -0.281 | 1.03 | 0.782 (inactive)
5 | COC(=O)[C@@]1(Cc2ccc(OC)cc2)[C@@H]2C(=CC(=O)[C@H]2CC(=O)C(=O)N(C)C)CN1C(=O)c1ccccc1 | 0.982 | -0.0238 (inactive) | 0.848 | 0.358 | 0.777 | 2.47 | 0.536 | 1.31 | -0.501 | 1.11 | 0.318 | 1.23 | 0.242 | 0.833 | 0.433 | -0.139 | 0.437 | -0.973 | 0.521 | 2.12 (inactive)
6 | C=CCOC(=O)[C@H]1[C@@H]2C(=O)O[C@@H](c3ccccc3)[C@@H](c3ccccc3)N2[C@@H](c2ccc(OCCOC(=O)[C@H]3C[C@H]4C(=O)N[C@@H](CCCCNC(C)=O)C(=O)N4[C@H]3c3ccc(O)cc3)cc2)[C@]12C(=O)Nc1ccccc12 | -1.06 | 1.09 (inactive) | 0.0076 | -0.112 | 0.634 | 1.19 | -0.549 | 1.3 | 0.998 | 1.16 | 2.7 | 1.12 | 0.765 | 0.732 | 1.4 | 1.63 | -1.16 | 1.1 | 0.538 | -2.37 (inactive)
7 | CC(C)[Si](C#C[Si](C(C)C)(C(C)C)C(C)C)(O[C@H](C)c1cn([C@H](CO)Cc2ccccc2)nn1)C(C)C | 0.544 | -0.397 (inactive) | -0.0699 | -0.145 | 0.0728 | 0.713 | -0.268 | 0.193 | 0.498 | 1.03 | 0.0517 | 0.209 | 0.21 | 0.259 | -0.093 | 0.288 | 0.476 | 0.412 | 0.141 | -1.03 (inactive)
8 | [N-]=[N+]=NCc1ccccc1[C@@H]1OC(c2ccc(OCCCO)cc2)=N[C@]1(CCS(=O)(=O)c1ccccc1)C(=O)NCC(O)CO (stereo not given in full) | 0.979 | 0.131 (inactive) | 0.13 | 0.208 | 0.526 | 3.18 | 1.01 | 1.29 | -0.563 | 1.18 | 2.39 | 1.28 | 0.546 | 1.03 | 1.29 | 1.05 | -0.145 | 0.171 | 1.16 | -1.93 (inactive)
9 | CC[C@H]1C2=C3C(CC[C@H]4C(OCc5ccc(F)cc5C(F)(F)F)OC[C@](C)([C@@H]34)N(C(=O)OC(C)(C)C)C2)C(COC)C1COC (stereo not given in full) | 0.515 | 0.0377 (inactive) | 0.0851 | -0.0372 | 0.687 | 1.1 | -0.115 | 0.0783 | -0.882 | 0.401 | -0.0372 | 0.0144 | -0.093 | -0.0416 | -0.0566 | -0.758 | 0.767 | -0.477 | 0.225 | 0.303 (inactive)
10 | Cc1ccc(S[C@]2(C(=O)NCCCN(C)C)CC(=O)N(C3CCCCC3)[C@@H]2c2ccc(CO)cc2)cc1 | 0.156 | 0.0469 (inactive) | -0.182 | -0.0761 | 0.228 | -0.111 | -0.183 | -1.01 | -1.18 | -0.957 | -0.693 | -0.612 | 0.116 | -1.43 | -0.24 | -0.852 | 1.28 | -0.562 | 0.165 | 0.437 (inactive)
11 | CC(C)N1C(=O)C[C@@](C(=O)NCCCN(C)C)(c2ccc([N+](=O)[O-])cc2)[C@H]1c1ccc(CO)cc1 | -0.0399 | 0.183 (inactive) | 0.0628 | -0.0698 | 0.573 | -0.185 | 0.0653 | -0.579 | -0.0507 | -0.158 | -0.616 | -0.605 | -0.519 | 0.47 | 0.316 | 0.875 | -0.488 | -0.0831 | -0.0539 | -0.287 (inactive)
